Reference: PubChem BioAssay (Tox21)
A number with no mark means an inactive call. Calls come from the whole dose curve.
% is set by controls: 0 for no effect and ±100 for the full control effect.

The compounds below were run against Thyrotropin-releasing hormone receptor (Homo sapiens) (UniProt P34981) (assay: qHTS assay to identify small molecule agonists of the thyrotropin-releasing hormone receptor (TRHR) signaling pathway (AID 1346891;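 note: HEK293 cells expressing TRHR with calcium dye readout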)). Conditions: TRHR-HEK293 calcium fluorescence, agonist mode; series mostly up to 57.6 µM; activation: at the top concentration.
Thyrotropin-releasing hormone receptor (Homo sapiens), sequence (P34981 whole entry, looked up): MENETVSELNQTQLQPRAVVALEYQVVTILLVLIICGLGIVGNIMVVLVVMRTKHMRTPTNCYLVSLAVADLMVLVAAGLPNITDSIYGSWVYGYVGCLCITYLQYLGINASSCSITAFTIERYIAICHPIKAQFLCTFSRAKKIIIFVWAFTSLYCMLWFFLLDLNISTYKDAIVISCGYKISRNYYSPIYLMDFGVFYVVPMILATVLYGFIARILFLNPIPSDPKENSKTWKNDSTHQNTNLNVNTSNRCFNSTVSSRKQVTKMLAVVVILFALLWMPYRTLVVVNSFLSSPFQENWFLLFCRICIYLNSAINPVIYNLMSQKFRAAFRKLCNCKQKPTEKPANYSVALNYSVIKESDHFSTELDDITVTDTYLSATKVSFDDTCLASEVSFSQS
Excerpt: National Center for Advancing Translational Sciences [NCATS] NIH Chemical Genomics Center [NCGC] U.S. Environmental Protection Agency [EPA] National Institutes of Environmental Health Sciences [NIEHS] National Toxicology Program [NTP] Assay overview: Thyrotropin-releasing hormone (TRH) receptor (TRHR) is a G-protein-coupled receptor which binds the tripeptide thyrotropin releasing hormone. TRHR is found in the brain and, when bound by TRH, acts (through phospholipase C) to increase intracellular inositol trisphosphate. It plays a crucial role in the anterior pituitary where it controls the synthesis and secretion of thyroid stimulating hormone and prolactin. The TRHR-Hek293 assay is a cell-based assay, and it has the potential to screen G protein-coupled receptors. A compound/drug can either activate (agonist) or suppress (antagonist) GPCRs that can be monitored by levels of intracellular calcium. Using this assay, the Tox21 10K compound library was screened to identify potential TRHR agonists.
Assay Protocol Summary: The TRHR-Hek293 cells were dispensed at 1500cells/4uL/well in 1536-well black-clear bottom plates using a Multidrop dispenser. After the assay plates were incubated at a 37 C/5% CO2 incubator for 18 hours, 4 uL of Dye-Loading Solution was added to each well. The plates were incubated at 37 C for 2 hours. For agonist mode, 23 nL of compounds dissolved in DMSO, positive controls or DMSO only was transferred to the assay plate by a pin tool. The fluorescence intensity in the plates was measured using FDSS 7000EX kinetic plate reader for 3 min at 1 sec intervals. Each test compound was measured at 15 concentrations and in triplicates.
With O=C(O)c1cccc(Oc2ccccc2)c1 the “activation” value was 0.0439%. For O=C(NS(=O)(=O)/C=C/c1ccccc1)c1ccc(F)cc1Cl, the “activation” value was 0.164%. In the case of CCNc1nc(N)nc(Cl)n1, the “activation” value is reported as 0.229%. COc1cc(NS(=O)(=O)c2ccc(N)cc2)nc(C)n1 was tested, and the “activation” value was 0.181% [at 26.5 µM]. With CCC(=O)OCc1ccc(OC)cc1 the “activation” value was -0.167%. CC(C)(C)C(O)/C=C/c1ccc2c(c1)OCO2 (stereo not given) was tested, and the “activation” value was 0.755% [at 26.5 µM]. With O=[N+]([O-])C1(Br)COCOC1 the “activation” value was 10.4%. With O=[N+]([O-])c1ccc2ncccc2c1 the “activation” value was 0.03%. O=C(Nc1ccc(C(=O)O)c(O)c1)c1ccccc1 was tested, and the “activation” value was -0.16% [at 26.5 µM]. In the case of O=C(NC(Cc1cc(=O)[nH]c2ccccc12)C(=O)O)c1ccc(Cl)cc1 (stereo not given), the “activation” value is reported as 0.0033% [at 26.5 µM]. With Cc1ccc(Nc2c(F)cccc2Cl)c(CC(=O)O)c1 the “activation” value was -0.057% [at 26.5 µM]. With CSSc1ccoc1C the “activation” value was -0.147%. For CC(=O)OCC(C)C, the “activation” value was -0.0174%. For CCCCCCCCCCCCCCCC(=O)OCC, the “activation” value was 0.0088%. Cc1cc(CCCOc2c(C)cc(-c3noc(C(F)(F)F)n3)cc2C)on1 was tested, and the “activation” value was -0.381% [at 26.5 µM]. For C/C(C=O)=C\c1ccccc1, the “activation” value was -0.102%. For CCN(Cc1cccc(S(=O)(=O)O)c1)c1ccc(C(=C2C=CC(=[N+](CC)Cc3cccc(S(=O)(=O)O)c3)C=C2)c2ccccc2S(=O)(=O)[O-])cc1, the “activation” value was -0.353% [at 26.5 µM]. CCOC(=O)c1c(N)sc2c1CCN(Cc1ccccc1)C2 was tested, and the “activation” value was 0.937% [at 26.5 µM]. In the case of CCCCCc1ccco1, the “activation” value is reported as -0.0721% [at 26.5 µM]. With CCN(CC)CCNC(=O)c1cc(Cl)c(N)cc1OC the “activation” value was 0.377% [at 26.5 µM]. CCC(Cl)CC(Cl)C(Cl)C(Cl)C(Cl)C(C)Cl (stereo not given) gave an activation of 0.352% [at 11.8 µM]. For O=C1NC(=O)c2cccc3cccc1c23, the “activation” value was -1.07%. CCC(CO)(CO)CO was tested, and the “activation” value was 0.0894%. For CCN(CC)C(=O)/C(C#N)=C/c1cc(O)c(O)c([N+](=O)[O-])c1, the “activation” value was -0.112% [at 26.5 µM]. In the case of CCCCCCC(O)CCCCCCCCCCC(=O)OC (stereo not given), the “activation” value is reported as -1.09%. CC1CCC(C(C)CS)CC1S (stereo not given) was tested, and the “activation” value was 2.01%. For CCCc1nc2c(C)cc(-c3nc4ccccc4n3C)cc2n1Cc1ccc(-c2ccccc2C(=O)O)cc1, the “activation” value was 0.467% [at 26.5 µM]. CCCCOCCOC(=O)c1cccnc1 was tested, and the “activation” value was 0.171% [at 26.5 µM]. For COc1cc(C(C)=O)ccc1OCCCN1CCC(c2noc3cc(F)ccc23)CC1, the “activation” value was 0.658% [at 26.5 µM]. In the case of COC(CC(C)CCCC(C)(C)O)OC (stereo not given), the “activation” value is reported as 0.253%. With O=P(O)(O)Oc1ccccc1 the “activation” value was -0.423%. CC(=O)c1ccc[nH]1 was tested, and the “activation” value was 0.264%. Nc1ccc(F)cc1 was tested, and the “activation” value was 0.0049%. CC1CCCO1 (stereo not given) was tested, and the “activation” value was 1.95%. For COc1ccc(C(=O)NCc2ccc(OCCN(C)C)cc2)cc1OC, the “activation” value was -0.01% [at 26.5 µM]. With C=C(C)c1ccccc1 the “activation” value was -0.135%. For O=C(Oc1ccccc1)c1ccc2ccccc2c1O, the “activation” value was -0.988%. For C=CCOC(=O)COCCC(C)C, the “activation” value was 0.0663%. With COc1cc(NC(C)CCCN)c2ncccc2c1 (stereo not given) the “activation” value was -0.115% [at 26.5 µM]. In the case of Cc1ccc2nc(N)[nH]c(=O)c2c1Sc1ccncc1, the “activation” value is reported as -0.0148% [at 26.5 µM].
